HEK cytotox = kills HEK 293 cells; HEK 293 viability, ATP luminescence (CellTiter-Glo), 48-72 h; Potency, µM (top dose mostly 115 µM), usual class: inhibitors; hit rate 6.6% among 94,000; AID 1345083; further: nearly all actives have a fitted effect of over 60% in size
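HEK 293 cells seeded at 250 cells/well were exposed to compound for 48 or 72 hr at 37 degree Celsius. Viability taken as ATP content by CellTiter-Glo luminescence.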
hNpr1 antagonist = antagonists of human natriuretic peptide receptor Npr1; P16066; HEK293 hNpr1 GloSensor cGMP, ANP-stimulated luminescence; Potency, µM (series often up to 46.3 µM), most hits filed as inhibitors; AID 1347048; hit rate 1.6% among 76,000; calls by dose curve; further: nearly all actives have a fitted effect of over 60% in size
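HEK293 cells stably expressing human Npr1 and cGMP GloSensor pGS-40F, loaded 2 h with 2% GloSensor reagent, given compound 30 min at room temperature. Luminescence read before and 20 min after 0.1 nM hNppA.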
GPT2 inhibitor = blocks human glutamate pyruvate transaminase 2 | Recombinant GPT2, coupled pyruvate oxidase/HRP Amplex Red fluorescence | Potency, µM (series often up to 57.7 µM), actives largely listed as inhibitors | Q8TD30 | AID 1671188 | hit rate 0.25% among 100,000; further: nearly all actives have a fitted effect of over 60% in size
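GPT2 10ng/uL, a-KG 250uM, L-Ala 2mM, HEPES pH7.5 + 0.0001% Tween; 30 min RT. Then Amplex mix (PO/HRP/ThPP), 30 min RT dark, fluorescence. AOA 50uM used as positive control.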
3T3 cytotox = NIH 3T3 cell cytotoxicity; NIH 3T3 viability, CellTiter-Glo ATP luminescence, 48-72 h; Potency, µM (highest dose often 96.7 µM), usual class: inhibitors; hit rate 4.3% among 94,000; further: nearly all actives have a fitted effect of over 55% in size
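Cells were seeded at 400 per well, treated with pin-transferred compound, and kept 48 or 72 hr at 37 °C before CellTiter-Glo addition and luminescence imaging of cellular ATP.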
Luciferase inh = blocks purified firefly luciferase enzyme activity; AID 1347043; Potency, µM (titrated, usually from 115 µM), actives largely listed as inhibitors; P08659; purified P. pyralis luciferase, luminescence, biochemical; hit rate 2.5% among 76,000; further: nearly all actives have a fitted effect of over 65% in size
Target sequence (P08659 whole entry, looked up): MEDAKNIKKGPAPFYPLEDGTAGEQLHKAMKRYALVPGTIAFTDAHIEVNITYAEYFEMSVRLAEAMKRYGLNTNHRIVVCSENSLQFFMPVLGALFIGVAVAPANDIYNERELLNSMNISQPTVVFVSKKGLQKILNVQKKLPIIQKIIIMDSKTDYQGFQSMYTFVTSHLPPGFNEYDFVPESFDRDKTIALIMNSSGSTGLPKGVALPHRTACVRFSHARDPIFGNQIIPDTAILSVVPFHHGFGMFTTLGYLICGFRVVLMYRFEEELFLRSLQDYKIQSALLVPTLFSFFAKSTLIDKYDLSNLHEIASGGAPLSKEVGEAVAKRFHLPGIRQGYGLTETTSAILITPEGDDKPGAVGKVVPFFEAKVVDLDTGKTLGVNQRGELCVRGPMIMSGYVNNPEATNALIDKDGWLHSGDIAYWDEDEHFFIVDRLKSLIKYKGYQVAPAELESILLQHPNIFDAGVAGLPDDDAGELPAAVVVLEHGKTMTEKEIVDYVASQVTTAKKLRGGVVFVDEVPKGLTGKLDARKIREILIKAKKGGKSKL
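Purified P. pyralis luciferase (10nM final) in 50mM Tris acetate pH 7.5, 10mM Mg acetate, 0.01% Tween-20, 0.05% BSA with 10uM D-luciferin and 10uM ATP. Compounds titrated qHTS. Luminescence imaged on CCD.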
Of the large screens only hits and unclear results are named; the others gave an inactive call. Rows were chosen to be rich in hits. Some 10% of all compounds tested hit in one or more screens of this group. Unless noted, the call rests on the fitted dose curve; in most records, active means well fitted curve in the direction sought with a large enough effect; inconclusive means small, poorly fitted or top-dose-only effect, or another doubt; inactive means no such curve, though single readings can be large; an effect the other way counts as inactive or inconclusive.

COCC1CCN(S(=O)(=O)N2CCCCC2CCc2ccccc2)CC1 (centres undefined)	HEK cytotox 45µM, 3T3 cytotox inconclusive
CNC(=O)CCn1ncc2cc(OCc3ccccc3-c3cccc(OC)c3F)ccc21	HEK cytotox inconclusive, 3T3 cytotox 45µM
Cc1cccc(-c2cccc(CN3CCCC(C(=O)NCCCc4ccccc4)C3)c2)c1 (centres undefined)	HEK cytotox 44.7µM, 3T3 cytotox 39.8µM (no result: hNpr1 antagonist, Luciferase inh)
COc1cc(CNC(=O)c2nc(C(O)c3ccccn3)oc2C)cc(OC)c1 (centres undefined)	HEK cytotox inconclusive, 3T3 cytotox 79.4µM
CC(=O)N1CCCN(c2ccc3nnc(C4CC4)n3n2)CC1	none (no result: hNpr1 antagonist, GPT2 inhibitor, Luciferase inh)
Cc1cc(C)nc(N2CCC(COc3ccc4c(cnn4CCC(=O)O)c3)CC2)n1	HEK cytotox inconclusive
CN1Cc2ccc(NCc3ccccc3)nc2C(C)(C(=O)NCCCn2ccnc2)C1 (centres undefined)	HEK cytotox inconclusive, 3T3 cytotox inconclusive
Cc1nc(NC(=O)N2CCCC2C(N)=O)sc1-c1ccnc(C(C)(C)C(F)(F)F)c1 (centres undefined)	none (no result: HEK cytotox, hNpr1 antagonist, 3T3 cytotox, Luciferase inh)
CCc1ccc(NC(=O)N2CCCC(c3noc(COc4ccccc4F)n3)C2)cc1 (centres undefined)	HEK cytotox inconclusive, hNpr1 antagonist inconclusive, 3T3 cytotox inconclusive, Luciferase inh 2.2µM
O=C(Cc1c[nH]c2ncc(-c3cccnc3)cc12)Nc1ccc(C(F)(F)F)cc1	HEK cytotox inconclusive, hNpr1 antagonist inconclusive, GPT2 inhibitor inconclusive, 3T3 cytotox inconclusive
O=C(C1CCCCCC1)N1CCC(n2cc(C3CCCCC3)nn2)CC1	HEK cytotox 89.1µM, hNpr1 antagonist inconclusive, 3T3 cytotox inconclusive
Cc1nn(-c2ccccc2)c2c1C(C)N(C1CCN(C(=O)NC(C)C)CC1)C2=O (centres undefined)	3T3 cytotox inconclusive (no result: hNpr1 antagonist, GPT2 inhibitor, Luciferase inh)
Cc1ccc(NC(=O)c2ccc3c(c2)N(C)C2CCCCN2C3=O)cc1 (centres undefined)	HEK cytotox inconclusive, Luciferase inh 40µM
Cc1cnc(C(=O)N2CC(Oc3ccc(-c4nc(-c5ccccc5)no4)cc3)C2)cn1	none
COC1CN(c2cccc(F)c2)C12CCN(C(=O)NC(C)(C)C)CC2 (centres undefined)	HEK cytotox inconclusive
CNC(=O)CCn1ncc2cc(OC3CCc4cccc(-c5cccnc5OC)c43)ccc21 (centres undefined)	HEK cytotox inconclusive, GPT2 inhibitor inconclusive, 3T3 cytotox inconclusive
O=C(c1ccc(-c2ccccc2)cc1)N1C[C@@H]2C[C@H](C1)c1ccc(NS(=O)(=O)c3cccc(F)c3)c(=O)n1C2	HEK cytotox 50µM, 3T3 cytotox inconclusive, Luciferase inh inconclusive
O=c1c2nc(-c3ccccc3)ccc2ncn1-c1ccc(F)cc1F	HEK cytotox inconclusive, GPT2 inhibitor inconclusive, 3T3 cytotox 28µM
O=C1CC2(CCN(C(=O)C3CCCN3C(=O)c3ccccc3F)CC2)Oc2ccccc2N1 (centres undefined)	none (no result: hNpr1 antagonist, Luciferase inh)
Cc1ccc(-c2cccc(CN3CCCC3C(=O)NCc3ccccc3Cl)c2)cc1Cl (centres undefined)	HEK cytotox 45µM, 3T3 cytotox inconclusive (no result: hNpr1 antagonist, GPT2 inhibitor, Luciferase inh)
CNC(=O)c1cc(C2CC2)nc2onc(C3CCN(C(=O)Nc4ccc(C)c(F)c4)C3)c12 (centres undefined)	HEK cytotox 45µM, 3T3 cytotox inconclusive (no result: hNpr1 antagonist, GPT2 inhibitor, Luciferase inh)
COc1cccc(C(CC(=O)NCC(C)C)c2c[nH]c3ccccc23)c1 (centres undefined)	none
Cc1nc(CNC(=O)c2ccc3oc(-c4cccc(F)c4)nc3c2)cs1	HEK cytotox inconclusive, Luciferase inh 32µM
COc1ccc(-c2noc(-c3cccn3CC(=O)Nc3cc(C)c(Cl)cc3OC)n2)cc1F	none
COC1CN(c2cccc(F)c2)C12CCN(C(=O)C1CCC1)CC2 (centres undefined)	HEK cytotox inconclusive
O=C1c2c(nc(CNc3ccccc3Cl)n2Cc2ccccc2)NCCN1CC1CC1	HEK cytotox 100µM, 3T3 cytotox 89µM
COCC(=O)NC1CCC12CCN(S(=O)(=O)c1ccc3c(c1)CCC3)CC2 (centres undefined)	none (no result: hNpr1 antagonist, Luciferase inh)
O=C(Nc1cccc(C(F)(F)F)c1)O[C@@H]1CO[C@H]2[C@@H]1OC[C@@H]2n1cc(-c2ccccn2)nn1	HEK cytotox 35µM, hNpr1 antagonist inconclusive, 3T3 cytotox inconclusive
O=C(NC1CCCC1)NC1CCN(C(=O)c2ccc(-c3cncnc3)cc2)CC1	none (no result: hNpr1 antagonist, Luciferase inh)
O=C(Nc1ccc2c(c1)CN(Cc1ccccc1F)C(=O)CO2)c1ccc(Cl)cc1	HEK cytotox 40µM, 3T3 cytotox inconclusive, Luciferase inh inconclusive
CC1=C[C@@H](CN2C(=O)c3ccccc3C2=O)[C@H](C(C)C)C[C@H]1Cc1nc2ccccc2[nH]1	HEK cytotox 31.6µM, hNpr1 antagonist inconclusive, 3T3 cytotox 25.1µM
COc1ccc(C(=O)N[C@H]2C[C@@H](c3nc(-c4ccc(Cl)cc4)no3)N(C)C2)cc1	HEK cytotox 56.2µM, hNpr1 antagonist inconclusive, 3T3 cytotox inconclusive, Luciferase inh inconclusive
COc1ccc(NC(=O)O[C@@H]2CO[C@H]3[C@@H]2OC[C@@H]3NC(=O)Nc2cccc(C#N)c2)cc1	none
O=C(NCc1cccs1)c1ccc2nnc(-c3ccc(C(F)(F)F)cc3)n2c1	HEK cytotox inconclusive, 3T3 cytotox inconclusive (no result: hNpr1 antagonist, Luciferase inh)
COc1cc(CNC(=O)c2cccc3c2CCN3C(=O)C2CC2)cc(OC)c1	HEK cytotox 45µM
NC1CCN(C(=O)C2CCCN(c3nc(-c4ccccc4)nc4c3CCC4)C2)CC1 (centres undefined)	HEK cytotox inconclusive, 3T3 cytotox 28µM
